According to PubChem BioAssay AID602393 (Broad Institute, 2012):
In all, about 350,000 compounds went through this assay and about 7,000 (2%) were called active. What follows is part of a selection rich in actives, with near analogues and random picks from the rest. Unmarked numbers belong to inactive results. Cut-off read from the data, not from the text of the source: active = activation above about 40%; inconclusive = no clear call, values can overlap the other calls; inactive = below that.

assay: raisers of Bmi1 knock-in reporter signal – mouse ES cells, Bmi1 luciferase knock-in, single point, esBAF inhibitor project, primary screen (AID 602393); conditions: 24 h, at 12.5 µM, stronger effect = higher value, 100% = twice the neutral-well signal;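 note: 0% = median of the plate's neutral control wells and 100% = double that signal; a rise in the Bmi1 reporter signal indicates esBAF inhibition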

Structure (SMILES)	reporter increase
O=C(c1cccnc1)N1C[C@@H]2[C@H](c3ccccc31)[C@@H](CO)N2C(=O)Nc1ccc(F)cc1	1.17%
CCN1[C@@H]2Cn3c(ccc(-c4cccnc4)c3=O)[C@H]1[C@@H](C(=O)NC1CCCCC1)[C@@H]2CO	-4.32%
COC(=O)Cc1c(C)c2ccc(OCC(=O)NCc3ccc4c(c3)OCO4)cc2oc1=O	4.08%
Cc1cccc(C)c1NC(=O)COC(=O)c1ccccc1O	0.59%
CCC(=O)Nc1ccc(C(=O)NNC(=O)c2ccc(Cl)cc2)cc1	-4.4%
CCOC(=O)C1(Cc2cccc(OC)c2)CCN(C(C)CC(C)(C)O)CC1 (stereo unspecified)	-4.88%
C[C@H]1CN([C@@H](C)CO)C(=O)c2cccc(NC(=O)Nc3ccccc3)c2O[C@H]1CN(C)Cc1ccc(C(F)(F)F)cc1	-0.852%
CSc1ccccc1OCc1cc(C(=O)N(C)CCc2c(C)n[nH]c2C)no1	-2.74%
O=C(CN1CCN(c2ccc(F)cc2)CC1)Nc1cccc(C(F)(F)F)c1	-10.4%
O=C(COC(=O)c1ccc(O)cc1O)c1ccc2c(c1)OCCO2	90.2% (active)
CCc1c(C)c2ccc(OC3CCCCC3=O)cc2oc1=O (stereo unspecified)	65.6% (active)
C[C@H](CO)N1C[C@H](C)[C@@H](CN(C)C)Oc2cc(C#Cc3ccccc3)ccc2S1(=O)=O	-3.93%
CCOC(=O)C1(CCOc2ccccc2)CCN(Cc2cc(OC)cc(OC)c2)CC1	-7.06%
CN1C(=O)c2cc(NC(=O)c3ccccc3)ccc2OC[C@@H]2O[C@@H](CC(=O)NC3CCCC3)CC[C@H]21	-4.47%
Cc1c(C(=O)N2CCCc3ccccc32)sc2nc(-c3ccccc3)cn12	69.3% (active)
COc1cccc(OCc2cc(C(=O)N3CCN(C(=O)c4ccco4)CC3)no2)c1	70.2% (active)
C/C(=C\C(=O)c1cccnc1)Nc1ccc(C)c(C)c1	64.2% (active)
O=C(C[C@@H]1CC[C@@H]2[C@H](COC[C@H](O)CN2Cc2cccc(C(F)(F)F)c2)O1)NCc1ccc(F)cc1	-1.09%
CO[C@H]1CN(C)C(=O)c2cc(NC(=O)Nc3c(C)noc3C)ccc2OC[C@@H](C)N(CCC(F)(F)F)C[C@H]1C	-21.9%
CO[C@@H]1CN(C)C(=O)c2cc(NC(=O)C3CC3)ccc2OC[C@@H](C)N(C(=O)c2ccccc2F)C[C@@H]1C	-20.7%
C[C@@H]1CN([C@@H](C)CO)C(=O)Cc2cc(NC(=O)C3CCCCC3)ccc2O[C@H]1CN(C)C(=O)Nc1ccccc1	0.449%
COc1cccc(NC(=O)N(C)C[C@H]2Oc3ncc(C4=CCCCC4)cc3C(=O)N([C@H](C)CO)C[C@H]2C)c1	6.32%
O=C1c2ccccc2C(=O)N1CCCCCCN1C(=O)c2ccccc2C1=O	5.74%
COc1ccc(-c2nnc(SC(=O)N3c4ccccc4Sc4ccccc43)o2)cc1	2.78%
CCC(=O)Nc1ccc(C(=O)Nc2cccc(OC)c2)cc1	49.8% (active)
Fc1cccc(Cc2c(-c3cccc(Cl)c3)nc3ccc(Br)cn23)c1	57.3% (active)

Structure (SMILES)	reporter increase
N/C(=N\OC(=O)c1ccc2c(c1)OCO2)c1ccc(Br)cc1	18.6%
Cn1c(SCC(=O)N2CCCC2)nnc1-c1ccc2c(c1)OCO2	1.7%
CCCN1[C@H](C(=O)NCC)[C@@H](CO)[C@@H]2Cn3c(ccc(C4=CCCC4)c3=O)[C@@H]21	-2.59%
CCCCc1nc2cc(C(=O)NCCc3cnn(C)c3)ccc2o1	31.5%
C[C@@H]1CN([C@H](C)CO)C(=O)c2c(c3ccccc3n2C)-c2ccccc2CO[C@@H]1CN(C)C(=O)Nc1ccccc1	2.44%
COc1cccc(C(O)c2nc(-c3ccc(C)c(C)c3)cs2)c1 (stereo unspecified)	3.8%
O=C(NCC[C@@H]1CC[C@@H](NC(=O)C2CCCC2)[C@H](CO)O1)c1cnccn1	-3.83%
CCOC(=O)CC1(NC(=O)c2cc(COc3cncc(Cl)c3)on2)CCCCC1	2.06%
CCOc1cccc(C(=O)Nc2cnn(Cc3ccccc3)c2)c1	13%
O=C(Nc1cccc([N+](=O)[O-])c1)N1CCc2ccccc2C1	45.9% (active)
Cc1cccc(S(=O)(=O)N2CC[C@@H]3[C@H]2c2cc(C#Cc4ccc(F)cc4)ccc2N[C@@H]3CO)c1	1.22%
Cc1nc(N)sc1-c1ccccc1	0.609%
CC(OC(=O)CN1C(=O)COc2ccccc21)C(=O)NCc1ccc(F)cc1 (stereo unspecified)	-4.32%
C[C@@H]1CN([C@H](C)CO)C(=O)c2cc(-c3ccncc3)cnc2O[C@H]1CN(C)C	2.47%
O=C(c1cc(COc2cccc(C(F)(F)F)c2)on1)N1CCSCC1	-2.92%
C[C@H](CO)N1C[C@H](C)[C@@H](CN(C)Cc2ccc(Oc3ccccc3)cc2)OCc2cn(nn2)CCCC1=O	0.422%
C[C@@H]1CN([C@@H](C)CO)S(=O)(=O)c2ccc(-c3cccnc3)cc2O[C@H]1CN(C)CC1CCOCC1	2.46%
Cc1cc(/C=C2/SC(=O)N(CC(=O)N3CCCC3)C2=O)c(C)n1C	0.583%
CCCNC(=O)C[C@H]1CC[C@H]2[C@@H](COC[C@H](O)CN2C(=O)CC)O1	5.31%
O=C(c1ccco1)N1CCN(C(=S)Nc2cc(F)cc(F)c2)CC1	7.97%
C[C@@H]1CN([C@H](C)CO)C(=O)c2cc(C#CC3CC3)cnc2O[C@@H]1CN(C)Cc1ccccn1	-2.08%
Fc1ccc2nc(N3CCCCC3)sc2c1	45.1% (active)
COC(=O)c1ccc(Nc2ncnc3sccc23)cc1	41.7% (active)
C[C@@H](O)C#Cc1cnc2c(c1)C(=O)N([C@@H](C)CO)C[C@H](C)[C@H](CN(C)C(=O)c1ccccc1F)O2	-1.43%
Cc1cc(-c2cccs2)nc(-n2cccc2)n1	17.4%
